Species: Homo sapiens
Test: To identify inhibition of the IFN signalling (Jak-Stat) pathway via expression of an eGFP reporter gene under the control of an IFN-stimulated response element (ISRE) containing MxA promoter.
Format: functional
Parameters: scale not given: direction of the effect not stated beside the values
Conditions: 30 µM
Work on `COc1ccccc1CN1CCC2(CC1)CC(Oc1ccccn1)CO2` (stereo not given) yielded a Percent Effect of -3.26%. `CC(C)Nc1nc(N2CCOCC2)nc2c1CN(CC(=O)N(C)C)CC2` showed a Percent Effect of 15.8%. In the case of `c1ccc(CCN2CCN(c3ccc4nncn4n3)CC2)nc1`, the Percent Effect is reported as 21.7%. In the case of `COc1cccc(CCNC(=O)CN2CCN(C)CC2C)c1` (stereo not given), the Percent Effect is reported as 18.7%. `CC(=O)N1CCC(Oc2ccc(C#N)cn2)CC1` showed a Percent Effect of 11.1%. In the case of `COc1cccc(CCC(=O)N2CCCCC2Cn2cccn2)c1` (stereo not given), the Percent Effect is reported as 9.7%. Work on `Cc1scc(C(=O)N2CCC3(CC(=O)NC3=O)C2)c1-c1ccccc1` (stereo not given) yielded a Percent Effect of 0.902%. `CCc1csc(C2CCCN(C(=O)c3ccc(OC)nn3)C2)n1` (stereo not given) gave a Percent Effect of 14.5%. For `CN(C)S(=O)(=O)c1ccc(CN2CCCC2c2ccccc2)o1` (stereo not given), the Percent Effect was 15.1%. `Clc1cc(CN2CCCC2Cn2cncn2)c2ncccc2c1` (stereo not given) showed a Percent Effect of -0.129%. In the case of `C=C(C)CN(Cc1cccc(O)c1)C1CCC(O)CC1` (stereo not given), the Percent Effect is reported as -11.6%. In the case of `CCn1c(N)nc2cc(C(=O)NCc3ccccc3Cl)cnc21`, the Percent Effect is reported as 5.03%. Compound `CCOCC1CN(S(C)(=O)=O)Cc2cnn(C)c21` (stereo not given) has a Percent Effect of -2.61%. In the case of `c1ccc(OC[C@]23COC[C@H]2CN(c2ncccn2)C3)nc1`, the Percent Effect is reported as -4.34%. `CCCC(=O)NCc1cc(Br)c(OC)c(OC)c1` gave a Percent Effect of 25.5%. Compound `CCc1csc(C2CCCN(C(=O)c3ccnc(N(C)C)c3)C2)n1` (stereo not given) has a Percent Effect of 41.7%. `Cc1ccsc1-c1nnc(C2CCN(Cc3ccc(F)cc3)CC2)o1` was tested, and the Percent Effect was -11.7%. Work on `CC(NC(N)=O)C(=O)N(C)CCCc1cc(-c2ccccc2)no1` (stereo not given) yielded a Percent Effect of 25%. With `Cc1cccc(C(=O)NCCCN2CCN(c3ccccc3)CC2)c1` the Percent Effect was 13.6%. In the case of `CC1CCCCN1CCNC(=O)c1ccn(-c2ccc(F)cc2)n1` (stereo not given), the Percent Effect is reported as 6.78%. For `Cc1noc(C)c1CN1CC2(CCN(C(=O)c3cscn3)CC2)CC1=O`, the Percent Effect was 0.0432%. In the case of `O=C(NCc1ccccn1)NC1CCOc2ccccc21` (stereo not given), the Percent Effect is reported as 12%. Compound `COc1ccc(CN2C[C@@H](OCc3ccccn3)[C@H]3COC[C@H]32)cc1` has a Percent Effect of 22.6%. `Cc1cnn(CC2CCCN2Cc2nc3ccccc3nc2C)c1` (stereo not given) gave a Percent Effect of 9.09%. `Cn1cc(C2CCCN2CCCc2nc(-c3cccs3)no2)cn1` (stereo not given) was tested, and the Percent Effect was 18.4%. In the case of `O=C(Nc1cccc(OCc2ccc(F)cc2)c1)C1COCCO1` (stereo not given), the Percent Effect is reported as 5.69%. `O=C(C1CCCc2[nH]ncc21)N1CCCCCC1` (stereo not given) showed a Percent Effect of 0.454%. With `CN(C)S(=O)(=O)N1CCC(Oc2ccc(C#N)cn2)CC1` the Percent Effect was 28%. Compound `O=C(c1cccc2cccnc12)N1CCCN(c2cccnn2)CC1` has a Percent Effect of 0.652%. `CC(NC(=O)NCc1cccnc1N1CCCCC1)c1nccs1` (stereo not given) showed a Percent Effect of 2.75%. Compound `CCS(=O)(=O)c1ccccc1N1CCC(NC(=O)NC2CCCC2)CC1` has a Percent Effect of 16%. For `Cc1nc(CN2CCN(CC(=O)Nc3c(C)cccc3C)CC2)no1`, the Percent Effect was -5.46%. `Fc1ccc2c(c1)C(NCc1nnc3n1CCCCC3)CCCO2` (stereo not given) was tested, and the Percent Effect was 0.659%. With `Cc1cc(N2CCN(Cc3ccc(-c4cc[nH]n4)o3)CC2)cc(C)n1` the Percent Effect was 9.15%. In the case of `COc1cc(C)nc(N2CCN(C(=O)CCc3cscn3)CC2)n1`, the Percent Effect is reported as 0.884%. `O=C(NCC1CC1)[C@H]1CC[C@@H]2[C@@H](CCN2Cc2ccoc2)O1` was tested, and the Percent Effect was -7.7%. `Cc1noc(C)c1C(=O)N(C)Cc1nc(-c2ccccn2)no1` was tested, and the Percent Effect was -1.43%. With `CNc1nc(CNC(=O)Nc2ccccc2-c2noc(C)n2)cs1` the Percent Effect was 17.1%. With `Cc1nnc2n1CCN(C(=O)c1cc(Cl)c[nH]1)C2` the Percent Effect was -3.3%. `CCn1cc2c(n1)CN(CC1CC1)CC2COCC1CC1` (stereo not given) was tested, and the Percent Effect was -20.4%.

What follows are compounds tested against T1, Tyrosyl-tRNA synthetase, putative (Trypanosoma cruzi (strain CL Brener)) (UniProt Q4DSP6) (assay: Trypanosoma cruzi tyrosyl tRNA synthetase (TcYRS) _High Tyrosine SOP). Conditions: 30 µM.
T1 sequence (whole entry): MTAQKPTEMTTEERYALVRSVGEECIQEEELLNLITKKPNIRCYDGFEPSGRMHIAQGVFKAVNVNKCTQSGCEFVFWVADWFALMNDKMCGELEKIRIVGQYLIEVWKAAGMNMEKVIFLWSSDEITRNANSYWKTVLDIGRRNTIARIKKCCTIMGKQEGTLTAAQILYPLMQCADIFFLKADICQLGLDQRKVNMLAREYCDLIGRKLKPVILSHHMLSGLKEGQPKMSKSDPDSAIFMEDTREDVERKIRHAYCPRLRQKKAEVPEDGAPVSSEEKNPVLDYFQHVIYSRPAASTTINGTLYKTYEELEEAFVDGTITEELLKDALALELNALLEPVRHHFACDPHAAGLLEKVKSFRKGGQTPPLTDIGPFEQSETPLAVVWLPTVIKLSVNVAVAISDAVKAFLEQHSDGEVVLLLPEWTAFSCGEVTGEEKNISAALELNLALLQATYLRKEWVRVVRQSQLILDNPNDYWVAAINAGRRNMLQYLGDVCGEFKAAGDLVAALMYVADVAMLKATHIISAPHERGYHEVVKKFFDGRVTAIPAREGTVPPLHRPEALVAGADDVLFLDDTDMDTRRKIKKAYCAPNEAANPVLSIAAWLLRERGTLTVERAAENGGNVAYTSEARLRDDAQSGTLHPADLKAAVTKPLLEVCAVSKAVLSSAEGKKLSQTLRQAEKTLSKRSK
Format: functional
Parameters: scale not given: direction of the effect not stated beside the values
In the case of `COc1ccccc1CN1CCC2(CC1)CC(Oc1ccccn1)CO2` (stereo not given), the Percent Effect is reported as 4.25%. In the case of `CC(C)Nc1nc(N2CCOCC2)nc2c1CN(CC(=O)N(C)C)CC2`, the Percent Effect is reported as -1.06%. With `c1ccc(CCN2CCN(c3ccc4nncn4n3)CC2)nc1` the Percent Effect was 2.91%. Compound `COc1cccc(CCNC(=O)CN2CCN(C)CC2C)c1` (stereo not given) has a Percent Effect of 4.95%. Compound `CC(=O)N1CCC(Oc2ccc(C#N)cn2)CC1` has a Percent Effect of 4.3%. Work on `COc1cccc(CCC(=O)N2CCCCC2Cn2cccn2)c1` (stereo not given) yielded a Percent Effect of 0.952%. In the case of `Cc1scc(C(=O)N2CCC3(CC(=O)NC3=O)C2)c1-c1ccccc1` (stereo not given), the Percent Effect is reported as 8.99%. `CCc1csc(C2CCCN(C(=O)c3ccc(OC)nn3)C2)n1` (stereo not given) was tested, and the Percent Effect was 7.77%. `CN(C)S(=O)(=O)c1ccc(CN2CCCC2c2ccccc2)o1` (stereo not given) gave a Percent Effect of 6.4%. Work on `Clc1cc(CN2CCCC2Cn2cncn2)c2ncccc2c1` (stereo not given) yielded a Percent Effect of 2.97%. In the case of `C=C(C)CN(Cc1cccc(O)c1)C1CCC(O)CC1` (stereo not given), the Percent Effect is reported as 2.15%. For `CCn1c(N)nc2cc(C(=O)NCc3ccccc3Cl)cnc21`, the Percent Effect was 7.53%. `CCOCC1CN(S(C)(=O)=O)Cc2cnn(C)c21` (stereo not given) showed a Percent Effect of 4.17%. `c1ccc(OC[C@]23COC[C@H]2CN(c2ncccn2)C3)nc1` showed a Percent Effect of 3.12%. Work on `CCCC(=O)NCc1cc(Br)c(OC)c(OC)c1` yielded a Percent Effect of 2.73%. `CCc1csc(C2CCCN(C(=O)c3ccnc(N(C)C)c3)C2)n1` (stereo not given) showed a Percent Effect of 4.25%. In the case of `Cc1ccsc1-c1nnc(C2CCN(Cc3ccc(F)cc3)CC2)o1`, the Percent Effect is reported as 3.23%. `CC(NC(N)=O)C(=O)N(C)CCCc1cc(-c2ccccc2)no1` (stereo not given) gave a Percent Effect of 3.96%. In the case of `Cc1cccc(C(=O)NCCCN2CCN(c3ccccc3)CC2)c1`, the Percent Effect is reported as 1.06%. Work on `CC1CCCCN1CCNC(=O)c1ccn(-c2ccc(F)cc2)n1` (stereo not given) yielded a Percent Effect of -26.1%. `Cc1noc(C)c1CN1CC2(CCN(C(=O)c3cscn3)CC2)CC1=O` was tested, and the Percent Effect was 6.45%. `O=C(NCc1ccccn1)NC1CCOc2ccccc21` (stereo not given) showed a Percent Effect of 9.9%. `COc1ccc(CN2C[C@@H](OCc3ccccn3)[C@H]3COC[C@H]32)cc1` showed a Percent Effect of -1.08%. `Cc1cnn(CC2CCCN2Cc2nc3ccccc3nc2C)c1` (stereo not given) showed a Percent Effect of 0%. Work on `Cn1cc(C2CCCN2CCCc2nc(-c3cccs3)no2)cn1` (stereo not given) yielded a Percent Effect of 4.43%. With `O=C(Nc1cccc(OCc2ccc(F)cc2)c1)C1COCCO1` (stereo not given) the Percent Effect was -8.2%. With `O=C(C1CCCc2[nH]ncc21)N1CCCCCC1` (stereo not given) the Percent Effect was 2.15%. `CN(C)S(=O)(=O)N1CCC(Oc2ccc(C#N)cn2)CC1` gave a Percent Effect of 5.29%. In the case of `O=C(c1cccc2cccnc12)N1CCCN(c2cccnn2)CC1`, the Percent Effect is reported as 2.86%. `CC(NC(=O)NCc1cccnc1N1CCCCC1)c1nccs1` (stereo not given) showed a Percent Effect of 5.83%. `CCS(=O)(=O)c1ccccc1N1CCC(NC(=O)NC2CCCC2)CC1` showed a Percent Effect of 6.93%. `Cc1nc(CN2CCN(CC(=O)Nc3c(C)cccc3C)CC2)no1` showed a Percent Effect of 7.62%. For `Fc1ccc2c(c1)C(NCc1nnc3n1CCCCC3)CCCO2` (stereo not given), the Percent Effect was 2.15%. Work on `Cc1cc(N2CCN(Cc3ccc(-c4cc[nH]n4)o3)CC2)cc(C)n1` yielded a Percent Effect of 3.83%. In the case of `COc1cc(C)nc(N2CCN(C(=O)CCc3cscn3)CC2)n1`, the Percent Effect is reported as 5.82%. `O=C(NCC1CC1)[C@H]1CC[C@@H]2[C@@H](CCN2Cc2ccoc2)O1` showed a Percent Effect of 4.3%. `Cc1noc(C)c1C(=O)N(C)Cc1nc(-c2ccccn2)no1` was tested, and the Percent Effect was 4.92%. Compound `CNc1nc(CNC(=O)Nc2ccccc2-c2noc(C)n2)cs1` has a Percent Effect of 1.47%. Compound `Cc1nnc2n1CCN(C(=O)c1cc(Cl)c[nH]1)C2` has a Percent Effect of 0.49%. With `CCn1cc2c(n1)CN(CC1CC1)CC2COCC1CC1` (stereo not given) the Percent Effect was 5.32%.
